Measurements published in PubChem BioAssay AID991 (National Center for Advancing Translational Sciences (NCATS), 2007).
Activity calls are given as the source filed them. No rule for the calls is given here.

What follows are compounds tested against Microtubule-associated protein tau (Homo sapiens) (UniProt P10636) (assay: Tau Fibrillization assay). Conditions: His6-htau40 arachidonic acid fibrillization, TEM filament length; at 0.72 µM; stronger effect = lower value.
Description: NIH Molecular Libraries Screening Centers Network [MLSCN] NIH Chemical Genomics Center [NCGC] MLSCN Grant: 1 X01 MH079825-01 Assay Provider: Jeffrey A. Kuret, Ohio State University NCGC Assay Overview: A number of solution-based assays are available for quantifying the amount of aggregated protein, such as fluorescence spectroscopy, sedimentation, and static and laser light scattering. However, none of these methods allows direct visualization of filaments. Transmission electron microscopy (TEM) can complement these solution-based assays by providing information on filament morphology and length distributions. In vitro fibrillization of htau40 was performed in the presence or absence of selected compounds. The resultant filaments were detected after absorption onto formvar and carbon coated grids and examined by TEM. Random digital images of each experimental condition were obtained, imported into imaging software, and quantified for filament length and number.
NCGC Assay Protocol Summary Aggregation of His6-htau40 (5 uM final concentration) in assembly buffer was induced with arachidonic acid (50 uM final concentration) in the presence or absence of selected library compounds. Each compound was tested at IC50 and four times the IC50values as determined by the tau ThS binding assay. After incubation (18 h at 37 degrees Celsius), reactions were diluted 5-fold in distilled water and assayed by transmission electron microscopy as described previously (Necula and Kuret, 2004). […] 28(3), 251-60. Necula, M., Chirita, C. N., and Kuret, J. (2003) J. Biol. Chem. 278, 46674-46680.

Sequence of Microtubule-associated protein tau (Homo sapiens) (P10636 whole entry, looked up): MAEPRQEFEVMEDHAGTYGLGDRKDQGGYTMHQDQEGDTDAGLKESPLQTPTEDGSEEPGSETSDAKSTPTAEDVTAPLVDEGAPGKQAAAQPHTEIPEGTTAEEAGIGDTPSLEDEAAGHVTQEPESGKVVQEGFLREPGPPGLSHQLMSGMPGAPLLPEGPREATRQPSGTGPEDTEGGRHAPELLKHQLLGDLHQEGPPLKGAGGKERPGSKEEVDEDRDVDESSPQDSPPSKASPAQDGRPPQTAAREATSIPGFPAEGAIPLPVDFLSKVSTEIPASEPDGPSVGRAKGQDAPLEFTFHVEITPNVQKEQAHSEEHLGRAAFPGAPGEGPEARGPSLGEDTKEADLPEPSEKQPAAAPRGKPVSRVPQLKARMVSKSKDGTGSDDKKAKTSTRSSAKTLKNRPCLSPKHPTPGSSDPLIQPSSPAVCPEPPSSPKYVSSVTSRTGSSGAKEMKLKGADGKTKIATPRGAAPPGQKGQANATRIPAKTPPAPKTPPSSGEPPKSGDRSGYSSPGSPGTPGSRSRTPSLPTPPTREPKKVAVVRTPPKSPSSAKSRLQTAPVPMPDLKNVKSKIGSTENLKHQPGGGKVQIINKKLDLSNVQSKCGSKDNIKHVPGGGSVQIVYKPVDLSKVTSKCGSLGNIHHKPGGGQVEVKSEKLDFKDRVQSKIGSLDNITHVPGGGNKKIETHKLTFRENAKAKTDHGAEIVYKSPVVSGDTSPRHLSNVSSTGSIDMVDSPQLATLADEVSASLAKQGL

SMILES	filament length
CN(C)c1ccc(C(=C2C=CC(=[N+](C)C)C=C2)c2ccc(N(C)C)cc2)cc1	50.3% (active)

Same assay, conditions: His6-htau40 arachidonic acid fibrillization, TEM filament length; at 0.76 µM; stronger effect = lower value

SMILES	filament length
Cc1cc(-c2ccc(N=Nc3ccc4c(S(=O)(=O)O)cc(S(=O)(=O)O)c(N)c4c3O)c(C)c2)ccc1N=Nc1ccc2c(S(=O)(=O)O)cc(S(=O)(=O)O)c(N)c2c1O	91.8% (inactive)

Same assay, conditions: His6-htau40 arachidonic acid fibrillization, TEM filament length; at 4 µM; stronger effect = lower value

SMILES	filament length
CN(C)c1ccc(/C=C2/C(=O)Nc3ccccc32)cc1	41.8% (active)

Same assay, conditions: His6-htau40 arachidonic acid fibrillization, TEM filament length; at 6.4 µM; stronger effect = lower value

SMILES	filament length
N=C1C=CC(=C(c2ccc(N)cc2)c2ccc(N)cc2)C=C1	50.8% (active)

Same assay, conditions: His6-htau40 arachidonic acid fibrillization, TEM filament length; at 8.2 µM; stronger effect = lower value

SMILES	filament length
COc1cccc2c1C(=N)c1c(O)c3c(c(O)c1C2=O)C[C@](O)(C(C)=O)C[C@@H]3O[C@H]1C[C@H](N)[C@@H](O)[C@H](C)O1	86.9% (inactive)

Same assay, conditions: His6-htau40 arachidonic acid fibrillization, TEM filament length; at 8.4 µM; stronger effect = lower value

SMILES	filament length
Cc1ccc2nc(-c3ccc(N=Nc4cc(S(=O)(=O)O)c5ccccc5c4O)cc3)sc2c1S(=O)(=O)O	111% (inactive)

Same assay, conditions: His6-htau40 arachidonic acid fibrillization, TEM filament length; filament length at lower concentration; at 0.18 µM; stronger effect = lower value

SMILES	filament length [%]
CN(C)c1ccc(C(=C2C=CC(=[N+](C)C)C=C2)c2ccc(N(C)C)cc2)cc1	109

Same assay, conditions: His6-htau40 arachidonic acid fibrillization, TEM filament length; filament length at lower concentration; at 0.19 µM; stronger effect = lower value

SMILES	filament length [%]
Cc1cc(-c2ccc(N=Nc3ccc4c(S(=O)(=O)O)cc(S(=O)(=O)O)c(N)c4c3O)c(C)c2)ccc1N=Nc1ccc2c(S(=O)(=O)O)cc(S(=O)(=O)O)c(N)c2c1O	116

Same assay, conditions: His6-htau40 arachidonic acid fibrillization, TEM filament length; filament length at lower concentration; at 1 µM; stronger effect = lower value

SMILES	filament length [%]
CN(C)c1ccc(/C=C2/C(=O)Nc3ccccc32)cc1	94.5

Same assay, conditions: His6-htau40 arachidonic acid fibrillization, TEM filament length; filament length at lower concentration; at 1.6 µM; stronger effect = lower value

SMILES	filament length [%]
N=C1C=CC(=C(c2ccc(N)cc2)c2ccc(N)cc2)C=C1	114

Same assay, conditions: His6-htau40 arachidonic acid fibrillization, TEM filament length; filament length at lower concentration; at 2.1 µM; stronger effect = lower value

SMILES	filament length [%]
COc1cccc2c1C(=N)c1c(O)c3c(c(O)c1C2=O)C[C@](O)(C(C)=O)C[C@@H]3O[C@H]1C[C@H](N)[C@@H](O)[C@H](C)O1	91.3
Cc1ccc2nc(-c3ccc(N=Nc4cc(S(=O)(=O)O)c5ccccc5c4O)cc3)sc2c1S(=O)(=O)O	100
